TDP1 cell noCPT – qHTS for Inhibitors of human tyrosyl-DNA phosphodiesterase 1 (TDP1): qHTS in cells in absence of CPT; DT40 Tdp1-/- hTDP1 cells, no CPT, ATP luminescence, 48 h; Potency, µM (doses to about 46.2 µM), for inactives: at the top dose activity change, negative = growth inhibition, hits mostly inhibitors; 15% of 420,000 active; note: potency is the fitted concentration of half-maximal effect; nearly all actives have a fitted effect of over 55% in size
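Cells were dispensed at 400 per well, compounds added by pin tool, plates incubated ≥48 hr at 37 °C, then CellTiter-Glo added for 30 min at room temperature before luminescence reading. Line: DT40 Tdp1-/- complemented with hTDP1; camptothecin omitted.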
HT1080 IDH1KD tx – qHTS for induction of synthetic lethality in tumor cells producing 2HG: qHTS for the HT-1080-IDH1KD cell line; 2% of 360,000 active; HT-1080 IDH1 knockdown viability, ATP luminescence, 48 h; Potency, µM (doses to about 46.1 µM), for inactives: at the top dose activity, negative = toxicity, hits mostly cytotoxic;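 note: potency is the fitted concentration of half-maximal effect; 0% = DMSO wells and -100% = cell-free medium wells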
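Viability of IDH1-knockdown HT-1080 fibrosarcoma cells was assessed by CellTiter-Glo after 48 h at 37 °C with titrated compound; concentration-effect curves were classified by fit quality and response size.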
HT1080NT lethal – qHTS for induction of synthetic lethality in tumor cells producing 2HG: qHTS for the HT-1080-NT fibrosarcoma cell line; HT-1080-NT fibrosarcoma viability, CellTiter-Glo ATP luminescence, 48 h; Potency, µM (top dose mostly 46.1 µM), inactives show at the top dose activity, negative = less viability, usual class: cytotoxic; 1.6% of 360,000 active;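 note: NT is the 2HG producing partner of a matched IDH1 knockdown line; potency is the fitted concentration of half-maximal effect; 0% = DMSO-treated cells and -100% = media-only wells without cells; nearly all actives have a fitted effect of over 55% in size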
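750 cells/well, RPMI + 5% FBS; 2 h settle, compound pin-transfer, 48 h at 37 degrees C. CellTiter-Glo 10 min RT, luminescence. Normalized to DMSO and media-only wells.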
IL-1B inflam inh – qHTS for Inhibitors of Inflammasome Signaling: IL-1-beta AlphaLISA Primary Screen; THP-1 LPS/ATP IL-1B secretion, AlphaLISA, 16 h; stronger effect = lower value; activity change, % at 57.5 µM; 4.7% of 360,000 active; in the data active = activity change below about -50%; inconclusive = mostly about -30% to -49%
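THP-1 cells pretreated 1 hr with compounds (up to 57.5 uM final), then stimulated with LPS (250 ng/mL final) plus ATP (1.25 mM final); secreted IL-1B measured by AlphaLISA after 16 hr, decreased signal indicating inhibition.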
DT40 TDP1 CPT – qHTS for Inhibitors of human tyrosyl-DNA phosphodiesterase 1 (TDP1): qHTS in cells in presence of CPT; chicken DT40 Tdp1-/-;hTDP1 cells + 20 nM CPT, ATP luminescence, 48 h; Potency, µM (titrated, usually from 46.2 µM), without a hit: top-dose activity change, negative = growth inhibition, hits mostly inhibitors; 12% of 420,000 active; AID 686979, 2013; note: potency is the fitted concentration of half-maximal effect; nearly all actives have a fitted effect of over 55% in size
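Chicken DT40 Tdp1-/- cells complemented with human TDP1, 400 cells/well, exposed to compounds plus 20 nM camptothecin for at least 48 h at 37 C; viability read as ATP content by CellTiter-Glo luminescence.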
The depositor's hits bear a star. A selection: hits, their analogues and other compounds. The true share with any hit is near 19%. Unless noted, calls come from the whole dose curve; as a rule, active = well fitted curve in the direction sought with a large enough effect; inconclusive = small, poorly fitted or top-dose-only effect, or another doubt; inactive = no such curve, though single readings can be large; an effect the other way counts as inactive or inconclusive. Unless noted, % is set by controls: 0 for no effect and ±100 for the full control effect.

What do the screens show for `O=S(=O)(Cc1ccc(Cl)cc1)c1ccccc1-c1nnc(-c2ccc(Cl)cc2)o1`?
TDP1 cell noCPT: inconclusive; HT1080 IDH1KD tx: -10%; HT1080NT lethal: -8%; IL-1B inflam inh: 24; DT40 TDP1 CPT: inconclusive

What do the screens show for `COCCNCC(=O)N1c2ccccc2Sc2ccccc21`?
TDP1 cell noCPT: -17%; HT1080 IDH1KD tx: -3%; HT1080NT lethal: -2%; IL-1B inflam inh: 0; DT40 TDP1 CPT: -9%

Results for O=C(Nc1ccc(C(F)(F)F)cc1)C1CCN(S(=O)(=O)c2ccc(N3CCCC3=O)cc2)CC1 ?
TDP1 cell noCPT: inconclusive; HT1080 IDH1KD tx: inconclusive; HT1080NT lethal: -8%; IL-1B inflam inh: 18; DT40 TDP1 CPT: 2.6µM*

How did COC(=O)C1=C(COc2ccccc2)NC(=O)NC1c1ccc(Cl)cc1 (stereo not drawn) do in these assays?
TDP1 cell noCPT: inconclusive; HT1080 IDH1KD tx: -2%; HT1080NT lethal: -3%; IL-1B inflam inh: -28; DT40 TDP1 CPT: inconclusive

What do the screens show for `Cn1ncc2c(NCc3ccco3)ncnc21`?
TDP1 cell noCPT: -1%; DT40 TDP1 CPT: -23%

What do the screens show for `Cc1ccc(C)n1-c1ccc(C(=O)NN)cc1`?
TDP1 cell noCPT: 21µM*; HT1080 IDH1KD tx: -8%; HT1080NT lethal: -9%; IL-1B inflam inh: 1; DT40 TDP1 CPT: 7.3µM*

What do the screens show for `COc1cc(OC)cc(-c2c(C#Cc3ccsc3)c3cc(-c4cnc(OC)nc4)ccc3n2C)c1`?
TDP1 cell noCPT: inconclusive; HT1080 IDH1KD tx: 12%; HT1080NT lethal: 4%; IL-1B inflam inh: -18; DT40 TDP1 CPT: 16µM*

What do the screens show for `O=[N+]([O-])c1cc2c(c(CSc3nnnn3-c3ccc(O)cc3)c1)OCOC2`?
TDP1 cell noCPT: 23µM*; HT1080 IDH1KD tx: -19%; HT1080NT lethal: -13%; IL-1B inflam inh: -15; DT40 TDP1 CPT: 21µM*

What do the screens show for `COc1ccc(CCN(C(=O)c2snc(C(N)=O)c2N)C(C(=O)NCC2CCCO2)c2ccc(F)cc2)cc1OC` (stereo not drawn)?
TDP1 cell noCPT: 29µM*; HT1080 IDH1KD tx: 7%; HT1080NT lethal: 15%; IL-1B inflam inh: 2; DT40 TDP1 CPT: inconclusive

Results for CCN(CC)c1cc(CS(=O)c2ccccc2)nc(-c2ccccc2)n1 (stereo not drawn) ?
TDP1 cell noCPT: inconclusive; HT1080 IDH1KD tx: -4%; HT1080NT lethal: -6%; IL-1B inflam inh: -50*; DT40 TDP1 CPT: 21µM*

Results for O=C(NCCc1c[nH]c2ccccc12)c1cc2sccc2n1Cc1ccccc1 ?
TDP1 cell noCPT: 21µM*; HT1080 IDH1KD tx: -8%; HT1080NT lethal: -6%; IL-1B inflam inh: -15; DT40 TDP1 CPT: 23µM*

How did Cc1noc(C)c1S(=O)(=O)N(C)CC(=O)Nc1ccc(F)cc1 do in these assays?
TDP1 cell noCPT: -5%; HT1080 IDH1KD tx: -6%; HT1080NT lethal: 5%; IL-1B inflam inh: 15; DT40 TDP1 CPT: -9%

How did O=C(COc1cc2oc(=O)c3c(c2cc1Cl)CCC3)NCC(O)c1ccccc1 (stereo not drawn) do in these assays?
TDP1 cell noCPT: inconclusive; HT1080 IDH1KD tx: 3%; HT1080NT lethal: 9%; IL-1B inflam inh: -7; DT40 TDP1 CPT: inconclusive

What do the screens show for `COc1ccc(/C=C/C(=O)N2CCN(c3ccccn3)CC2)c2ccccc12`?
TDP1 cell noCPT: 26µM*; HT1080 IDH1KD tx: -2%; HT1080NT lethal: -28%; IL-1B inflam inh: -7; DT40 TDP1 CPT: inconclusive

What do the screens show for `Cc1nn(-c2ccccc2)c2c1cc1c(=O)n(C)c(=O)nc-1n2-c1cccc(Cl)c1`?
TDP1 cell noCPT: -23%; DT40 TDP1 CPT: 0%

How did COC(=O)c1nnn(-c2nc(N3CCOCC3)nc(N3CCOCC3)n2)c1C do in these assays?
TDP1 cell noCPT: inconclusive; HT1080 IDH1KD tx: 7%; HT1080NT lethal: -2%; IL-1B inflam inh: 26; DT40 TDP1 CPT: inconclusive

Results for Cc1ccc(CS/C(Nc2ccccc2C)=C(\C#N)C(N)=O)c(C)c1 ?
TDP1 cell noCPT: inconclusive; HT1080 IDH1KD tx: -4%; HT1080NT lethal: -10%; IL-1B inflam inh: 14; DT40 TDP1 CPT: inconclusive

What do the screens show for `COc1ccc(S(=O)(=O)N2CCOC23CCN(S(=O)(=O)c2cc(C)ccc2OC)CC3)cc1`?
TDP1 cell noCPT: -19%; HT1080 IDH1KD tx: -3%; HT1080NT lethal: -1%; IL-1B inflam inh: 10; DT40 TDP1 CPT: -30%

What do the screens show for `O=C(C[n+]1ccc(/C=C/c2c[nH]c3ccccc23)c2ccccc21)c1ccccc1`?
TDP1 cell noCPT: inconclusive; DT40 TDP1 CPT: -8%

How did CCS(=O)(=O)c1nc(S(=O)(=O)c2ccc(C)cc2)c(N2CCCC(C)C2)s1 (stereo not drawn) do in these assays?
TDP1 cell noCPT: -19%; HT1080 IDH1KD tx: -15%; HT1080NT lethal: -19%; IL-1B inflam inh: inconclusive; DT40 TDP1 CPT: -29%

Results for COc1cc(C=O)c(Br)cc1OCC(=O)NCCc1ccccc1 ?
TDP1 cell noCPT: 18µM*; HT1080 IDH1KD tx: inconclusive; HT1080NT lethal: -23%; IL-1B inflam inh: -13; DT40 TDP1 CPT: inconclusive

What do the screens show for `O=C1C=C(c2ccc(C(=O)O)c(Cl)c2)C[C@@H](c2ccc3c(c2)OCO3)C1`?
TDP1 cell noCPT: -10%; HT1080 IDH1KD tx: 10%; HT1080NT lethal: 4%; IL-1B inflam inh: 18; DT40 TDP1 CPT: -12%

How did CC1CCN(C(=O)CN2c3ccc(C(C)C)cc3-c3ccccc3S2(=O)=O)CC1 do in these assays?
TDP1 cell noCPT: 23µM*; DT40 TDP1 CPT: 15µM*

What do the screens show for `Cc1nnc(NC(=O)c2ccc(S(=O)(=O)N3CC(C)CC(C)C3)cc2)o1` (stereo not drawn)?
TDP1 cell noCPT: 16µM*; HT1080 IDH1KD tx: -12%; HT1080NT lethal: -18%; IL-1B inflam inh: 13; DT40 TDP1 CPT: inconclusive

Results for COc1ccc(OC)c(NC(=O)c2nc(S(=O)(=O)Cc3ccccc3)ncc2Cl)c1 ?
TDP1 cell noCPT: 0.58µM*; HT1080 IDH1KD tx: 3.7µM*; HT1080NT lethal: 4.6µM*; IL-1B inflam inh: -102*; DT40 TDP1 CPT: 0.58µM*

How did Cc1cccc(Cl)c1NC(=S)N1CCN(c2ccc([N+](=O)[O-])cn2)CC1 do in these assays?
TDP1 cell noCPT: 26µM*; HT1080 IDH1KD tx: -1%; HT1080NT lethal: -1%; IL-1B inflam inh: -18; DT40 TDP1 CPT: inconclusive

How did COc1cc(NC(=O)c2cc(S(=O)(=O)N3CCCCC3)ccc2N2CCOCC2)cc(OC)c1 do in these assays?
TDP1 cell noCPT: 21µM*; HT1080 IDH1KD tx: -24%; HT1080NT lethal: -26%; IL-1B inflam inh: -7; DT40 TDP1 CPT: 21µM*

Screens: PubChem BioAssay, National Center for Advancing Translational Sciences (NCATS)
